Screens: PubChem, NMMLSC
Sampled rows, rich in hits. Any-hit rate of the full collection: about 1.2%.
CIT2 TOR yeast – modulators of TOR pathway CIT2-GFP in S. cerevisiae | S. cerevisiae CIT2-GFP strain, flow cytometry, 3 h; 100 means same as DMSO wells | GFP response vs DMSO, % at 10 µM | 320,000 tested, 0.065% active | AID 2029;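 active = GFP response relative to DMSO above a set limit, near the screen mean plus 3 SD, cut at about 150% in these data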;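 also: ratio of well median GFP fluorescence to mean of DMSO wells on the plate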
RPL19A-GFP yeast – alters RPL19A-GFP fluorescence in TOR pathway yeast screen | S. cerevisiae RPL19A-GFP strain, flow cytometry, 3 h; hits give low values | percent response vs DMSO, % at 10 µM | 330,000 tested, 0.3% active | AID 2025;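 active = percent response vs DMSO below 50%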;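 also: median channel GFP fluorescence of the barcoded RPL19A-GFP strain; ratio of sample median GFP to plate DMSO average so 100% = DMSO; lower means less RPL19A-GFP as with rapamycin TOR inhibition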
MEP2 TOR yeast – alters MEP2-GFP fluorescence in TOR pathway yeast screen. GFP response vs DMSO, % at 10 µM. S. cerevisiae MEP2-GFP strain, flow cytometry GFP, 3 h; 100% = DMSO control level. AID 2016. 330,000 tested, 0.51% active;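 active = GFP response versus DMSO above a set limit, roughly screen mean plus 3 SD, cut at about 180% in these data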;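 also: median GFP fluorescence of the barcode-gated MEP2-GFP cells per well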
LAP4-GFP MLPCN – modulators of TOR pathway LAP4-GFP in S. cerevisiae; S. cerevisiae LAP4-GFP multiplex, flow cytometry GFP, 3 h; median GFP as percent of DMSO wells; GFP response vs DMSO, % at 10 µM; 320,000 tested, 0.34% active; AID 2023;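 active = GFP response vs DMSO above a set limit, about the screen mean plus 3 SD, cut at about 150% in these data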
AGP1 TOR yeast – alters AGP1-GFP fluorescence in TOR pathway yeast screen | S. cerevisiae AGP1-GFP multiplex flow cytometry, 3 h; GFP as percent of DMSO wells | GFP response vs DMSO, % at 10 µM | 320,000 tested, 0.02% active | AID 2066;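 active = GFP response relative to DMSO above a set limit, near screen average plus 3 SD, cut at about 150% in these data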;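 also: median GFP channel fluorescence of the gated AGP1 strain per well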
Pemphigus Ab inh – inhibitors of pemphigus antibody binding to human desmoglein-3; 310,000 tested, 0.48% active; AID 588358; DSG3-coupled beads, scFv-anti-DSG3-GFP binding, flow cytometry; hits give low values; binding (percent of control), % at 10 µM;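 active = binding more than 3 SD below its plate's average and above zero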;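 also: hits lower antibody fragment binding to DSG3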
Target sequence (P32926 whole entry, looked up, the tested form may be a part): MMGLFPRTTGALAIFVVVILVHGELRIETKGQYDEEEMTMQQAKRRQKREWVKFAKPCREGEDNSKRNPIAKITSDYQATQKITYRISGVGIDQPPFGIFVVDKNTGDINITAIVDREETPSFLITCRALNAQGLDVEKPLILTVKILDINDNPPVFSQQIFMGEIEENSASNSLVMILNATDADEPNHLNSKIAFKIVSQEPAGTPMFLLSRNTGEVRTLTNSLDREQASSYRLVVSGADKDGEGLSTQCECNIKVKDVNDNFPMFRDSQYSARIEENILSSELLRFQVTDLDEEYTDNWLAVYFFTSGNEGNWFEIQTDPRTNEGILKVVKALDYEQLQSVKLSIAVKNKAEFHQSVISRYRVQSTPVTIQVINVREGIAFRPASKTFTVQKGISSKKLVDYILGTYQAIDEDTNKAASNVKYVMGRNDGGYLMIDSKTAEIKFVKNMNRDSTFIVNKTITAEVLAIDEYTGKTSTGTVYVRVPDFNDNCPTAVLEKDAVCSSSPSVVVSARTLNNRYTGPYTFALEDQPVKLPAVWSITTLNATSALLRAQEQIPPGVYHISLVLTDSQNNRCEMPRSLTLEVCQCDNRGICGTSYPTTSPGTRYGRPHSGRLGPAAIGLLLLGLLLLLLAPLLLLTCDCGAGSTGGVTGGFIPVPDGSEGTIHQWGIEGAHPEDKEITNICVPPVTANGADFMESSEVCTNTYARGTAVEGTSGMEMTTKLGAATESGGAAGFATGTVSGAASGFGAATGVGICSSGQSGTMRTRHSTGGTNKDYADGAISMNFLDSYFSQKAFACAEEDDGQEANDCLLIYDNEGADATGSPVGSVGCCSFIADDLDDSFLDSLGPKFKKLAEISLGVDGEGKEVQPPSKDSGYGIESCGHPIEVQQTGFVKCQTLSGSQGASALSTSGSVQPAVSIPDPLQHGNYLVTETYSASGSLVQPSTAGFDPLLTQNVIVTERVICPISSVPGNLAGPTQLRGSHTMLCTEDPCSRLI
LAP4 cherry2 – second confirmation of modulators of TOR reporter LAP4-GFP in yeast; GFP response vs DMSO, % at 10 µM; S. cerevisiae LAP4-GFP strain, flow cytometry GFP, 3 h; shares compounds with LAP4-GFP MLPCN; 590 tested, 20% active;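 active = GFP signal as percent of the solvent control above about 150%, meaning raised reporter expression, limit read from the data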;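 also: ratio of well median GFP fluorescence to plate DMSO mean so 100% = DMSO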
MEP2-GFP pick2 – second confirmation of modulators of TOR reporter MEP2-GFP in yeast. GFP response vs DMSO, % at 10 µM. 590 tested, 10% active. AID 2622. S. cerevisiae MEP2-GFP strain, flow cytometry GFP, 3 h. shares compounds with LAP4-GFP MLPCN;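 active = GFP signal above 150% of the solvent control wells, that is a rise of more than half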;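 also: median channel GFP fluorescence of all gated yeast cells per well; ratio of median GFP to plate DMSO average so 100% = DMSO level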
RPL19A GFP CP2 – yeast RPL19A-GFP TOR reporter modulation, second cherry pick; shares compounds with LAP4-GFP MLPCN; S. cerevisiae RPL19A-GFP strain, flow cytometry GFP, 3 h; hits give low values; 100% means same as DMSO wells; GFP response vs DMSO, % at 10 µM; 590 tested, 3% active;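 active = under 65% GFP response relative to DMSO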;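 also: median GFP channel fluorescence per well over the all cells gate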
CIT2-GFP pick2 – yeast CIT2-GFP TOR reporter modulation, second cherry pick; shares compounds with LAP4-GFP MLPCN; S. cerevisiae CIT2-GFP strain, flow cytometry GFP, 3 h; DMSO control wells read 100%; GFP response vs DMSO, % at 10 µM; 590 tested, 8% active; AID 2624;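 active = GFP response vs DMSO above about 150%, limit read from the data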;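 also: median green fluorescence per well over all gated yeast cells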
AGP1-GFP pick2 – second confirmation of modulators of TOR reporter AGP1-GFP in yeast; percent response vs DMSO, % at 10 µM; 590 tested, under 10 active; AID 2643; S. cerevisiae AGP1-GFP strain, flow cytometry GFP, 3 h; shares compounds with LAP4-GFP MLPCN;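 active = over 150 percent of DMSO response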;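 also: median GFP channel fluorescence over all cells without mother daughter split; sample median GFP divided by mean DMSO control so 100% equals DMSO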
Yeast autofluor – compound is autofluorescent in yeast s288c cells; shares compounds with LAP4-GFP MLPCN; S. cerevisiae s288c, 520 nm autofluorescence, flow cytometry, 3 h; hits give high values; zero means same as solvent-only cells; fluorescence change (kMESF span) at 33 µM; 610 tested, under 10 active; AID 2757;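 active = fluorescence span over the dose series, or activity score, above about 33, limit read from the data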
An asterisk follows results filed as active.

Screening CCOc1ccc(N2CC(C(=O)Nc3c(C)n(C)n(-c4ccccc4)c3=O)CC2=O)cc1 (configuration not stated) returned CIT2 TOR yeast 94, RPL19A-GFP yeast 102, MEP2 TOR yeast 93, LAP4-GFP MLPCN 100 and AGP1 TOR yeast 104.
Cc1ccc(C(=O)COC(=O)COc2ccccc2[N+](=O)[O-])s1 was read as CIT2 TOR yeast 97, RPL19A-GFP yeast 98, MEP2 TOR yeast 101, LAP4-GFP MLPCN 104, AGP1 TOR yeast 99 and Pemphigus Ab inh 110.
`O=C(Nc1cccc(C(F)(F)F)c1)Oc1ccc(Cl)c2cccnc12` gave CIT2 TOR yeast 113, RPL19A-GFP yeast 95, MEP2 TOR yeast 99, LAP4-GFP MLPCN 202*, AGP1 TOR yeast 70, Pemphigus Ab inh 119 and Yeast autofluor 0.5.
Oc1ccc(CNc2ccc(F)cc2)c2cccnc12 was read as CIT2 TOR yeast 102, RPL19A-GFP yeast 106, MEP2 TOR yeast 109, LAP4-GFP MLPCN 84 and AGP1 TOR yeast 107.
CCc1nc2ccccc2c(=O)n1NC(=O)c1c(O)c2ccccc2n(CC)c1=O was read as CIT2 TOR yeast 103, RPL19A-GFP yeast 54, MEP2 TOR yeast 124, LAP4-GFP MLPCN 87, AGP1 TOR yeast 40, Pemphigus Ab inh 113, LAP4 cherry2 125, MEP2-GFP pick2 224*, RPL19A GFP CP2 42*, CIT2-GFP pick2 168*, AGP1-GFP pick2 44 and Yeast autofluor 1.4.
Cc1ccccc1N=Nc1ccc(O)c2ncccc12 was read as CIT2 TOR yeast 99, RPL19A-GFP yeast 97, MEP2 TOR yeast 103, LAP4-GFP MLPCN 178*, AGP1 TOR yeast 101, Pemphigus Ab inh 100, LAP4 cherry2 216*, MEP2-GFP pick2 123, RPL19A GFP CP2 102, CIT2-GFP pick2 156*, AGP1-GFP pick2 105 and Yeast autofluor 0.3.
Screening CC(=O)C(Cl)C(=O)Nc1ccccc1 (configuration not stated) returned Pemphigus Ab inh 108, LAP4 cherry2 120, MEP2-GFP pick2 121, RPL19A GFP CP2 103, CIT2-GFP pick2 123 and AGP1-GFP pick2 112.
Cc1cccc(NC(c2ccc(C)s2)c2ccc3ccc(C)nc3c2O)n1 (configuration not stated) was read as CIT2 TOR yeast 91, RPL19A-GFP yeast 94, MEP2 TOR yeast 90, LAP4-GFP MLPCN 176*, AGP1 TOR yeast 80, Pemphigus Ab inh 98 and Yeast autofluor 0.5.
For Cc1ccc(-n2nc(C(=O)NN)c(C)c(C#N)c2=O)cc1Cl the results were CIT2 TOR yeast 123, RPL19A-GFP yeast 90, MEP2 TOR yeast active, LAP4-GFP MLPCN 102, AGP1 TOR yeast 59, Pemphigus Ab inh 95, LAP4 cherry2 101, MEP2-GFP pick2 98, RPL19A GFP CP2 97, CIT2-GFP pick2 108 and AGP1-GFP pick2 102.
`CCOc1ccc(S(=O)(=O)Nc2cccc(C(=O)NCC(c3ccc(OC)cc3)N3CCOCC3)c2)cc1` (configuration not stated) gave CIT2 TOR yeast 110, RPL19A-GFP yeast 101, MEP2 TOR yeast 105, LAP4-GFP MLPCN 99, AGP1 TOR yeast 106 and Pemphigus Ab inh 102.
`COc1ccc(Cc2nc3ccc(C(=O)NCC(C)(C)OC)cc3o2)cc1` gave CIT2 TOR yeast 100, RPL19A-GFP yeast 103, MEP2 TOR yeast 104, LAP4-GFP MLPCN 91, AGP1 TOR yeast 101 and Pemphigus Ab inh 99.
For O=C(Nc1ccccc1)C(Cl)C(=O)c1ccccc1 (configuration not stated) the results were CIT2 TOR yeast 93, RPL19A-GFP yeast 101, MEP2 TOR yeast 97, LAP4-GFP MLPCN 130, AGP1 TOR yeast 86, Pemphigus Ab inh 118, LAP4 cherry2 120, MEP2-GFP pick2 114, RPL19A GFP CP2 105, CIT2-GFP pick2 125 and AGP1-GFP pick2 107.
Screening COc1ccccc1CNC(=O)Cn1cnnn1 returned CIT2 TOR yeast 96, RPL19A-GFP yeast 101, MEP2 TOR yeast 100, LAP4-GFP MLPCN 102, AGP1 TOR yeast 100 and Pemphigus Ab inh 109.
CCC(=O)Oc1oc(-c2ccccc2)nc1C=Nc1ccc(C)cc1 was read as CIT2 TOR yeast 90, RPL19A-GFP yeast 101, MEP2 TOR yeast 96, LAP4-GFP MLPCN 103, AGP1 TOR yeast 102, Pemphigus Ab inh 120 and Yeast autofluor -0.5.
For COc1ccc(CCN2CC(C(=O)Nc3ccccc3F)CC2=O)cc1OC (configuration not stated) the results were CIT2 TOR yeast 104, RPL19A-GFP yeast 97, MEP2 TOR yeast 96, LAP4-GFP MLPCN 105, AGP1 TOR yeast 101 and Pemphigus Ab inh 108.
`CCN(CC)S(=O)(=O)c1ccc(C(=O)NCC2(N3CCOCC3)CCCCC2)cc1` gave CIT2 TOR yeast 99, RPL19A-GFP yeast 101, MEP2 TOR yeast 102, LAP4-GFP MLPCN 98, AGP1 TOR yeast 104 and Pemphigus Ab inh 103.
`O=C(NNC(=S)NC(=O)c1ccco1)c1ccc(F)cc1` gave CIT2 TOR yeast 103, RPL19A-GFP yeast 98, MEP2 TOR yeast 116, LAP4-GFP MLPCN 218*, AGP1 TOR yeast 120 and Yeast autofluor 1.5.
